Experiment in all cases: DAPPL (digital affinity profiling via proximity ligation, sequencing); 10 mM Tris-HCl pH 7.5, 50 mM NaCl, 1 mM DTT, 4% glycerol, room temperature, 30 min; GST-TFs on glutathione beads, 16-mer random dsDNA library, 0.1% formaldehyde crosslink after washing; high values mean tight binding
One experiment concerns the target T1, FEV (Homo sapiens, UniProt Q99581 1-238).
T1 sequence: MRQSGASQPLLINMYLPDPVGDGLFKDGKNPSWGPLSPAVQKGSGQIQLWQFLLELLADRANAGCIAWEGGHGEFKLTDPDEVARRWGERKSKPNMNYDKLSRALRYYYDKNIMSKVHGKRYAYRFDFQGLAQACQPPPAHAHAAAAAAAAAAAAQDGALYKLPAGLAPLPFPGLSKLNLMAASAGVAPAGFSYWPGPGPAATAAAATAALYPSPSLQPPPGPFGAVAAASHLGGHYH
To be noted: protein: recombinant; tags: N-terminal GST; dsDNA, one strand shown. In outline:
(§1)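 Binding signal is each hexamer's read frequency for a factor divided by its frequency in the tag-only sample. The factors were GST-fused human transcription factors from yeast, captured on glutathione beads, DNA-barcoded and pooled with that sample. Pools were incubated with 200 nmole of a random double-stranded 16-mer DNA library in Tris/NaCl/DTT/glycerol buffer at room temperature for 30 min, then washed, crosslinked with 0.1% formaldehyde, proximity-ligated with BsaI/T4 ligase (1 h, 37 °C), PCR-amplified and sequenced on an Illumina NextSeq500.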

The next experiment has as its target ETV5 (Homo sapiens, UniProt P41161 1-510). As to conditions: protein: recombinant; tags: N-terminal GST; dsDNA, one strand shown. The essentials: as §1
Another experiment has as its target HSF1 (Homo sapiens, UniProt Q00613 1-529). To be noted: protein: recombinant; tags: N-terminal GST; chain copies: 3; dsDNA, one strand shown. The essentials:
as §1

Another experiment deals with T2, SPIC (Homo sapiens, UniProt Q8N5J4 1-248).
T2 sequence: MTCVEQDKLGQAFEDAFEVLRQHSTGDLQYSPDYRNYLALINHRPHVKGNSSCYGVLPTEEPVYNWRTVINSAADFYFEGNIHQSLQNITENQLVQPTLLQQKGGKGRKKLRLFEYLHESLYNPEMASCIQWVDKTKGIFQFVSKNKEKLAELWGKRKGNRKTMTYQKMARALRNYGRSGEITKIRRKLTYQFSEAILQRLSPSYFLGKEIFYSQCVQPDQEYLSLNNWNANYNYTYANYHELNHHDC
To be noted: protein: recombinant; tags: N-terminal GST; dsDNA, one strand shown. In outline: as §1

A further experiment concerns the target ELF4 (Homo sapiens, UniProt Q99607 1-663). As to conditions: protein: recombinant; tags: N-terminal GST; dsDNA, one strand shown. In outline:
as §1

Another experiment addresses T3, ELK4 (Homo sapiens, UniProt P28324-2 1-405).
T3 sequence: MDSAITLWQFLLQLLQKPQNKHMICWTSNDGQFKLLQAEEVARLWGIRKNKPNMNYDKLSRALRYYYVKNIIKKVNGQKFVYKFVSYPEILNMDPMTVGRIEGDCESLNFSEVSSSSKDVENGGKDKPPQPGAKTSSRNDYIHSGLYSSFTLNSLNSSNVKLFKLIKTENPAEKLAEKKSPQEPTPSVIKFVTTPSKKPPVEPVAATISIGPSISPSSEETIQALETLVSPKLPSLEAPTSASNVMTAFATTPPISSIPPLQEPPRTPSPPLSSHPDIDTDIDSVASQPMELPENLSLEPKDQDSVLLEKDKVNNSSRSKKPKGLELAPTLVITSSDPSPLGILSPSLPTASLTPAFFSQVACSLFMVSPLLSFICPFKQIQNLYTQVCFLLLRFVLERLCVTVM
As to conditions: protein: recombinant; tags: N-terminal GST; dsDNA, one strand shown. The essentials: as §1

Another experiment addresses T4, ETV2 (Homo sapiens, UniProt O00321 1-342).
T4 sequence: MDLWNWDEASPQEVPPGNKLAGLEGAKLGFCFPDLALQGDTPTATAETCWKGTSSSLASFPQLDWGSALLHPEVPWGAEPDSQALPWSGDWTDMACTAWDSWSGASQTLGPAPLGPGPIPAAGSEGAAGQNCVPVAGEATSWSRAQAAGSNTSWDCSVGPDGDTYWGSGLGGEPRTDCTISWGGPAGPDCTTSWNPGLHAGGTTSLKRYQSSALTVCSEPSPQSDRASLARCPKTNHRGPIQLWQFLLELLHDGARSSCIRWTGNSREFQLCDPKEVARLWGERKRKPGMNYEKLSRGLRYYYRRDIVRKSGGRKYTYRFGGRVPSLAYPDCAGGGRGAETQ
As to conditions: protein: recombinant; tags: N-terminal GST; dsDNA, one strand shown. In outline:
as §1

The next experiment has as its target T5, ELF3 (Homo sapiens, UniProt P78545 1-371).
T5 sequence: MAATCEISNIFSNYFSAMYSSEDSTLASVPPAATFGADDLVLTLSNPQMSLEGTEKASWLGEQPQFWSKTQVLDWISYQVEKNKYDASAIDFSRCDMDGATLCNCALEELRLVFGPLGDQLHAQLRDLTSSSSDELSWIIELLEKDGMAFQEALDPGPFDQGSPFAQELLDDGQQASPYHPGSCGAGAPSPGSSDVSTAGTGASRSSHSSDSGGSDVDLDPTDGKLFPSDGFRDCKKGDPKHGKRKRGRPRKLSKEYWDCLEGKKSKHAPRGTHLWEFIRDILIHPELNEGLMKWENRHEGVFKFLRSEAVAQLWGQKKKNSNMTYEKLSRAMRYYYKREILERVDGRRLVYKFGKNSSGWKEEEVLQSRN
To be noted: protein: recombinant; tags: N-terminal GST; dsDNA, one strand shown. In outline:
as §1

The target of another experiment is CRX (Homo sapiens, UniProt O43186 1-299). To be noted: protein: recombinant; tags: N-terminal GST; dsDNA, one strand shown. In outline:
as §1

Another experiment addresses ETV1 (Homo sapiens, UniProt P50549 1-477). To be noted: protein: recombinant; tags: N-terminal GST; dsDNA, one strand shown. The essentials: as §1
For the next experiment, the target named is T6, ERF (Homo sapiens, UniProt P50548 1-548).
T6 sequence: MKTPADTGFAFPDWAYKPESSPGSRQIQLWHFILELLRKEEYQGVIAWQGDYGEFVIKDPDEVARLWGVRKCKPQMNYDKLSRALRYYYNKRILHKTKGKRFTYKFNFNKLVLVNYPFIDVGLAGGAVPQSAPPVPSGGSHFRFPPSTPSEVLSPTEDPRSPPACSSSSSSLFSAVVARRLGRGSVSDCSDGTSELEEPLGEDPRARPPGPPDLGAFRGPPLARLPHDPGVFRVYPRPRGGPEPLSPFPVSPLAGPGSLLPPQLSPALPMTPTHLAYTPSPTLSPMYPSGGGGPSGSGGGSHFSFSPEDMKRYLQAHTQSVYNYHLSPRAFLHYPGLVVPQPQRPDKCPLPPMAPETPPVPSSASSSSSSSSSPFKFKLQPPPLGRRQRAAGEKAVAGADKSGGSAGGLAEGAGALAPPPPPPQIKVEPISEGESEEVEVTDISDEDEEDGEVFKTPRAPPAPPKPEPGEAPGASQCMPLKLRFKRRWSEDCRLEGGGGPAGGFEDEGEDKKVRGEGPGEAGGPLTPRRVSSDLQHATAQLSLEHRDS
To be noted: protein: recombinant; tags: N-terminal GST; dsDNA, one strand shown. In outline:
as §1

Another experiment concerns the target T7, ETV3L (Homo sapiens, UniProt Q6ZN32 1-361).
T7 sequence: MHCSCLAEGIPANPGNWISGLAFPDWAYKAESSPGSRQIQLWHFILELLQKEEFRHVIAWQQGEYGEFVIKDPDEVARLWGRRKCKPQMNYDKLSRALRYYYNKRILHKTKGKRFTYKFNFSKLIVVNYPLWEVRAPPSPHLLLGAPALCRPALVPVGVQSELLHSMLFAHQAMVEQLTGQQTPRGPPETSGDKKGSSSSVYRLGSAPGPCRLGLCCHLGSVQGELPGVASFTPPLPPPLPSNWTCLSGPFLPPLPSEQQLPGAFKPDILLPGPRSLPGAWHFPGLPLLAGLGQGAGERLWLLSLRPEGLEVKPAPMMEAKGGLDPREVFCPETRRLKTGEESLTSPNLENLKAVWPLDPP
To be noted: protein: recombinant; tags: N-terminal GST; dsDNA, one strand shown. The essentials: as §1

In the next experiment the target is T8, ETS2 (Homo sapiens, UniProt P15036 1-469).
T8 sequence: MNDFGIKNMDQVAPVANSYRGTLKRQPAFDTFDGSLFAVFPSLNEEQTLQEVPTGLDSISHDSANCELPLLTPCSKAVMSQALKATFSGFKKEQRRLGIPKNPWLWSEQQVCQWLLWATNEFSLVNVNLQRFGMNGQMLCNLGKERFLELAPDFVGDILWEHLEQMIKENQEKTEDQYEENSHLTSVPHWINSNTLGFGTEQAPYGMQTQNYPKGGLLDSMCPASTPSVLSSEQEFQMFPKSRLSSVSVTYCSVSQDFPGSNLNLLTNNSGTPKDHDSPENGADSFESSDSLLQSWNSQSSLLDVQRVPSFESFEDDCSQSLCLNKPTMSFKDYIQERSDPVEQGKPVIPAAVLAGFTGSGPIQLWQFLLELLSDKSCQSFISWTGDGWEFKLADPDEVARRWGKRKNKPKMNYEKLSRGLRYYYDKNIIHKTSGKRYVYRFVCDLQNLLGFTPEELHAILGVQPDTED
To be noted: protein: recombinant; tags: N-terminal GST; dsDNA, one strand shown. The essentials:
as §1

The target in a further experiment is T9, SPDEF (Homo sapiens, UniProt O95238 1-335).
T9 sequence: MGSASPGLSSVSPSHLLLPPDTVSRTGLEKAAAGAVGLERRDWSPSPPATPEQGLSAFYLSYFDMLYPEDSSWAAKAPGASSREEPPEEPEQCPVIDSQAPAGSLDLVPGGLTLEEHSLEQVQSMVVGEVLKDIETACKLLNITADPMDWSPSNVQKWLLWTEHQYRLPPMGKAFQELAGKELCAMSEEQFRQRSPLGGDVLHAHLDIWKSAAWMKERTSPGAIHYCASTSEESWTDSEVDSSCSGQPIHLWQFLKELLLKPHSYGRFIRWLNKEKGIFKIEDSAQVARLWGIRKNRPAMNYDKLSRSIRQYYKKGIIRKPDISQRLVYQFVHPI
As to conditions: protein: recombinant; tags: N-terminal GST; dsDNA, one strand shown. The essentials: as §1

The next experiment addresses T10, ETV7 (Homo sapiens, UniProt Q9Y603 1-341).
T10 sequence: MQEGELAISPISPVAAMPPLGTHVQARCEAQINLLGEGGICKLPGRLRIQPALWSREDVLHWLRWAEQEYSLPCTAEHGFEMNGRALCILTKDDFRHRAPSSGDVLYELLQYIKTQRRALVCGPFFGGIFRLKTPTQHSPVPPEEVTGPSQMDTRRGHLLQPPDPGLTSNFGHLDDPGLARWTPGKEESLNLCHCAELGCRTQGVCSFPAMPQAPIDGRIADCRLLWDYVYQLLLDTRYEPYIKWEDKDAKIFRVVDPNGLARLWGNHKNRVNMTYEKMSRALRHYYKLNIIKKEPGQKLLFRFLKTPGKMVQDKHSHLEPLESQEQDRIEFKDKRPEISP
As to conditions: protein: recombinant; tags: N-terminal GST; dsDNA, one strand shown. The essentials: as §1

A further experiment deals with T11, ELF5 (Homo sapiens, UniProt Q9UKW6-2 1-255).
T11 sequence: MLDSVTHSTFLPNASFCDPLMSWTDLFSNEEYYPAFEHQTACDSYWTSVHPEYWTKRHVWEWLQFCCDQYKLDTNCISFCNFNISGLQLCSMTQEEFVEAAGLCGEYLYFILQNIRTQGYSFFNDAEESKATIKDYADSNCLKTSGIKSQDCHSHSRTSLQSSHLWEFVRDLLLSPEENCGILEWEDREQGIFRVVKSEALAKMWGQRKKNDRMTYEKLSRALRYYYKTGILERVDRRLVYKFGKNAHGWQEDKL
To be noted: protein: recombinant; tags: N-terminal GST; dsDNA, one strand shown. The essentials: as §1

The next experiment addresses T12, ETV3 (Homo sapiens, UniProt P41162-2 1-143).
T12 sequence: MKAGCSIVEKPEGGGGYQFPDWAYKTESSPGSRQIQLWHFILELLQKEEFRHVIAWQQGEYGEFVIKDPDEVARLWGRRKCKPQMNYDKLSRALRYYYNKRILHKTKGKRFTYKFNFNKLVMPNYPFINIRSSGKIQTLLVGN
As to conditions: protein: recombinant; tags: N-terminal GST; dsDNA, one strand shown. The essentials:
as §1

For a further experiment, the target named is ETV6 (Homo sapiens, UniProt P41212 1-452). To be noted: protein: recombinant; tags: N-terminal GST; dsDNA, one strand shown. The essentials:
as §1

Sequence of ETV1 (P50549 whole entry): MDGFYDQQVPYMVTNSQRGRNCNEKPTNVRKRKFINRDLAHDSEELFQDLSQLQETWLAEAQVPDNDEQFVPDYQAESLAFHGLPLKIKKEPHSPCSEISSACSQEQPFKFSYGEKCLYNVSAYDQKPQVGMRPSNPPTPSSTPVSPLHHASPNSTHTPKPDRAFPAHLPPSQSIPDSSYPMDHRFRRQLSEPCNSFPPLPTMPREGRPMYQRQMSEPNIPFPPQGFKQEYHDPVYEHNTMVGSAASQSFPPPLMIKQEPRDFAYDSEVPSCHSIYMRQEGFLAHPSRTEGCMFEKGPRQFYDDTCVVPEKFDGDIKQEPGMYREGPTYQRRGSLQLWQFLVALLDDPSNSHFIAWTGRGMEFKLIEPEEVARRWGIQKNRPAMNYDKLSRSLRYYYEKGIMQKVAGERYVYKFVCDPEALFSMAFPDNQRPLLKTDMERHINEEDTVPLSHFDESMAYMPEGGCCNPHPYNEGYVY
Sequence of ETV6 (P41212 whole entry): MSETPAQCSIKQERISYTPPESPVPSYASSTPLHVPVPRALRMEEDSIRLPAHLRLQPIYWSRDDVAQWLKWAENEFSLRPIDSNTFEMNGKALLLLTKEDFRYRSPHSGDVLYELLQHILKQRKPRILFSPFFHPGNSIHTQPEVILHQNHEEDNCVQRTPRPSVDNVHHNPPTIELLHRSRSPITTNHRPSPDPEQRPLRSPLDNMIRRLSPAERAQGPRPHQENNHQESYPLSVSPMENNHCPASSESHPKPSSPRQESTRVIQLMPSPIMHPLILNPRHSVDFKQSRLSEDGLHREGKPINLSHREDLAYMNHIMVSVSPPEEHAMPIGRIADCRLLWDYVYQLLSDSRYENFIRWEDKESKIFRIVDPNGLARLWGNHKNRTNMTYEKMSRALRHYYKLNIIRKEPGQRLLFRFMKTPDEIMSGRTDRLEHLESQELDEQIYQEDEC
Sequence of CRX (O43186 whole entry): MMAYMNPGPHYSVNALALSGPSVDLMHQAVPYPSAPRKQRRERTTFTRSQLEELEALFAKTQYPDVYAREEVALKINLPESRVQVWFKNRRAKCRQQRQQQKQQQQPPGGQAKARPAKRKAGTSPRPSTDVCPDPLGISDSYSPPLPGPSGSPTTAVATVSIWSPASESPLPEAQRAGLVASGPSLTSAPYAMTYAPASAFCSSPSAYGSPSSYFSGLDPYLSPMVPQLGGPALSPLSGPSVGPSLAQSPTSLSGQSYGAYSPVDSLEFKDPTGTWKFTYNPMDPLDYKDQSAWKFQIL
Sequence of HSF1 (Q00613 whole entry): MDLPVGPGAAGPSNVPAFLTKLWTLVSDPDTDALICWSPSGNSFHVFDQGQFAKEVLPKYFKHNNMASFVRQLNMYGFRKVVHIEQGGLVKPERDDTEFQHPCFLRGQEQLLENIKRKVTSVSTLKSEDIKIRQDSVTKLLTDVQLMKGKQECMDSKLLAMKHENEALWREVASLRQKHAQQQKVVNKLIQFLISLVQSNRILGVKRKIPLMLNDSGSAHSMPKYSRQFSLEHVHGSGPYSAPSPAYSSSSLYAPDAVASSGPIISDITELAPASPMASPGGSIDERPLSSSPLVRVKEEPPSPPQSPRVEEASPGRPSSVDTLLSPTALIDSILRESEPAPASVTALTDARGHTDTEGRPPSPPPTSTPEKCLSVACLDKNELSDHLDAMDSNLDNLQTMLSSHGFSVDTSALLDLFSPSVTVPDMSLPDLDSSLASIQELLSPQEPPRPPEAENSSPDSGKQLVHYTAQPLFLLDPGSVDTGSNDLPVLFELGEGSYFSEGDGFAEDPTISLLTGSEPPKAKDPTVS
Sequence of ETV5 (P41161 whole entry): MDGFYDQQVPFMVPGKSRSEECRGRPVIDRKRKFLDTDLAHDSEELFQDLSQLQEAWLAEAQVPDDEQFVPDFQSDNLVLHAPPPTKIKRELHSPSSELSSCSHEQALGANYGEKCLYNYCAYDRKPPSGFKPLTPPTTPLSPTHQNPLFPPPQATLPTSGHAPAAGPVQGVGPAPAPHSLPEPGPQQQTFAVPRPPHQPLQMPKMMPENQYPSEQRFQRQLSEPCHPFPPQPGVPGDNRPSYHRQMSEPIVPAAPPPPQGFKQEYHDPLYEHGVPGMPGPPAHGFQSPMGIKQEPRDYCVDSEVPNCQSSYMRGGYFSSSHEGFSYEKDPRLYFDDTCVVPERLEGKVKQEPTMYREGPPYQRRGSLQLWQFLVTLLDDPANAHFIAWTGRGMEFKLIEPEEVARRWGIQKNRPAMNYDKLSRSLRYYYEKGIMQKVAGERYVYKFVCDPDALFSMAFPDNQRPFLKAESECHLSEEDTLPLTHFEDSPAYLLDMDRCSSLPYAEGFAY
Sequence of ELF4 (Q99607 whole entry): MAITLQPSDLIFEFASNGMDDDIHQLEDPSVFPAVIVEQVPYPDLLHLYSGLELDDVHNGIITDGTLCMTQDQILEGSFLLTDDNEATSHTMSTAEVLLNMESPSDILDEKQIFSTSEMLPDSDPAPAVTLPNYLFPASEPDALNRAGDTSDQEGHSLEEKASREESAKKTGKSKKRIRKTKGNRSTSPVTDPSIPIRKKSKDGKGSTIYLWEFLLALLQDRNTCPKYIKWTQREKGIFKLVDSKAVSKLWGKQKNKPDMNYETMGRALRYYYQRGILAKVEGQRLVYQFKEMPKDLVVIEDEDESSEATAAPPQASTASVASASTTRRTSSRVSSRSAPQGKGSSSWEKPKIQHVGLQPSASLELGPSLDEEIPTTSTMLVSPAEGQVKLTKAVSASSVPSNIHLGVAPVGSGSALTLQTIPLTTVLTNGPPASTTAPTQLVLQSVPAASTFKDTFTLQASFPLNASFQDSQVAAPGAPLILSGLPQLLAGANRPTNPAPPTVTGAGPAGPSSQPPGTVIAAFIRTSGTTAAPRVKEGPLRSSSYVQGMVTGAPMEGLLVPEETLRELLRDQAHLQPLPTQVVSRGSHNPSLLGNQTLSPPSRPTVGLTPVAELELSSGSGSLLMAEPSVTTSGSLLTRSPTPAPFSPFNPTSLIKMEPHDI

For the sequence CCCGCT, the binding signal is 1.35 fold enrichment (6-mer frequency, TF over GST control) with FEV; 1.32 fold enrichment (6-mer frequency, TF over GST control) with ETV5; 1.26 fold enrichment (6-mer frequency, TF over GST control) with HSF1; 1.25 fold enrichment (6-mer frequency, TF over GST control) with SPIC; 1.49 fold enrichment (6-mer frequency, TF over GST control) in the experiment with ELF4; 1.62 fold enrichment (6-mer frequency, TF over GST control) in the experiment with ELK4. The binding signal with ETV2 is 1.16 fold enrichment (6-mer frequency, TF over GST control); with ELF3 it was 1.32 fold enrichment (6-mer frequency, TF over GST control); with CRX it was 1.25 fold enrichment (6-mer frequency, TF over GST control); with ETV1, 1.44 fold enrichment (6-mer frequency, TF over GST control); with ERF it was 1.37 fold enrichment (6-mer frequency, TF over GST control); in the experiment with ETV3L, 1.47 fold enrichment (6-mer frequency, TF over GST control). In addition, the binding signal with ETS2 was 1.22 fold enrichment (6-mer frequency, TF over GST control); with SPDEF, 1.32 fold enrichment (6-mer frequency, TF over GST control); in the experiment with ETV7, 1.36 fold enrichment (6-mer frequency, TF over GST control); with ELF5 it was 1.39 fold enrichment (6-mer frequency, TF over GST control); in the experiment with ETV3, 1.36 fold enrichment (6-mer frequency, TF over GST control); with ETV6, 1.38 fold enrichment (6-mer frequency, TF over GST control).

Values taken from publication PMC7862700, “An all-to-all approach to the identification of sequence-specific readers for epigenetic DNA modifications on cytosine”.
